Cav32 inh: inhibitors of human Cav3.2 T-type calcium channel | O95180 | Cav3.2-expressing cells, Fluo-4 calcium fluorescence FDSS; stronger effect = lower value | B-score at 10 µM | hit rate 4% among 100,000 | AID 449739;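 active = single-dose well whose peak fluorescence ratio is a statistical outlier from its plate by either plate-standardised score or position-corrected B-score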
IL1B cytotox: toxic to HUVEC cells under IL-1B stimulation | HUVEC cell count loss, Hoechst imaging, IL-1B stimulated | cell count reduction, % at 2 µM | hit rate 0.41% among 94,000 | AID 845;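 active = cell count reduction more than 3 SD above the screen-wide mean, cut at about 70% in these data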;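 also: normalized per plate to untreated control cells as the no-loss baseline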
NFkB transloc pot: enhances IL-1B driven NFkB nuclear translocation. HUVEC IL-1B NFkB p65 nuclear translocation imaging. activation, % at 2 µM. hit rate 0.3% among 94,000. AID 819;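 active = activation above 40%, about the mean plus 3 SD, also judged a hit on visual image review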;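 also: percent activation is computed from the nuclear over cytoplasmic p65 intensity ratio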
IL1B NFkB inh: blocks IL-1B driven NFkB nuclear translocation in HUVEC cells; HUVEC IL-1B NFkB p65 nuclear translocation imaging; inhibition, % at 2 µM; hit rate 0.43% among 94,000; AID 796;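 active = inhibition above about 30% together with a positive call from visual inspection of the well image, limit read from the data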;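 also: nuclear over cytoplasmic p65 intensity ratio measured by imaging; 0% = IL-1B stimulated DMSO wells and 100% = unstimulated DMSO wells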
* = called active by the depositor; u = inconclusive; x = no result given. Most compounds without a hit are left out; they make up all but 4.4% or so of the library.

SMILES	Cav32 inh	IL1B cytotox	NFkB transloc pot	IL1B NFkB inh
CCCCn1c(-c2ccccc2)nc2c(=O)n(C)c(=O)[nH]c21	-1.7	-3	1	-1
C[N+]1(CC(=O)Nc2ccc(F)cc2)CCN(C(=O)c2ccco2)CC1	0.003	-17	3	-3
Cc1ccc(C(=O)OCC(=O)N2CC(=O)Nc3ccccc32)s1	-0.0062	-6	14	-14
CCC(C)NC(=O)NC(=O)N(C1CCCCC1)S(C)(=O)=O (stereo not drawn)	0.32	-8	-1	1
CCOC(=O)c1c(-c2ccc(OC)cc2)csc1NC(=O)CSc1ccccc1	-4.8*	-1	9	-9
O=C(CSc1nnc(CNc2ccccc2)o1)N1CCc2ccccc21	0.41	-6	4	-4
O=C(C1CCC(Cn2c(=S)[nH]c3ccccc3c2=O)CC1)N1CCN(c2ccccc2)CC1 (stereo not drawn)	-4.7*	7	-1	1
COc1ccccc1NC(=O)Cn1nc(-c2ccc(Cl)cc2)c2ccccc2c1=O	-4.7*	16	-3	3
CCN(CC)CCCn1c(=S)[nH]c2cc(Cl)ccc2c1=O	-0.52	78*	0	0
CS(=O)(=O)N(CC(=O)N1CCN(c2ccccc2F)CC1)c1cc(C(F)(F)F)ccc1Cl	-2.3	21	-3	3
CC(C)CNc1nc(=S)nc(N(C)C)[nH]1	-0.56	21	-37	37*
CC1CCC2(CC1)NC(=O)N(CC(=O)NC(=O)NC1CCCC1)C2=O (stereo not drawn)	0.024	x	x	x
Cc1cccc(N(CC(=O)N/N=C/c2ccc(OCC(=O)NCc3ccco3)cc2)S(C)(=O)=O)c1C	-0.56	-10	14	-14
CCOc1ccc(Br)cc1/C=N/O	-2.3	-14	-3	3
CCOC(=O)Cc1cnc(NC(=O)Cn2nnc(-c3ccc(OCC)cc3)n2)s1	-7.2*	-12	-8	8
Cc1ccc(CN2CN(S(=O)(=O)c3cccs3)c3nc4ccccc4nc32)cc1	x	-1	6	-6
CCCCCCn1c(=O)c(-c2ccccc2)c(O)c2ccccc21	-7.1*	-7	-4	4
O=C(C1CCN(CCCc2ccccc2)CC1)N1CCCCC1	-0.23	-5	19	-19
CC1(C)Cc2cccc(OCC(=O)Nc3cccnc3Cl)c2O1	-0.24	-134	3	-3
Cc1cccc(NC(=O)c2cccc(NS(=O)(=O)c3ccc(Cl)cc3)c2)c1	-9.6*	-14	-6	6
CC(C)(C)c1ccc(S(=O)(=O)N2CCC(c3nc4ccc(Cl)cc4[nH]3)CC2)cc1	-4.6*	-4	13	-13
O=C(Cn1c(=O)n(Cc2ccc3c(c2)OCO3)c(=O)c2ccccc21)N1CCCc2ccccc21	-7.1*	-9	20	-20
CCOC(=O)c1cnn(-c2ccccc2)c1-n1cccc1C(=O)C(=O)Nc1ccc(F)cc1	-4.3*	-15	1	-1
COC(C[C@H](O)C[C@H](O)COCc1ccccc1)OC	-0.18	x	x	x
c1ccc(CSc2nnc(-c3c[nH]c4ccccc34)o2)cc1	-0.03	8	1	-1
SMILES	Cav32 inh	IL1B cytotox	NFkB transloc pot	IL1B NFkB inh
O=C(Nc1ccccc1-c1ccccc1)c1ccco1	-0.97	-8	7	-7
COc1ccc(OC)c(NC(=O)CSCc2cnn(-c3ccccc3)c2-n2cccc2)c1	-9.1*	2	3	-3
O=C(COc1cccc(NC(=O)c2cccc([N+](=O)[O-])c2)c1)c1ccc(Br)cc1	-3.3	-4	-10	10
Cc1ccnc2nc(C(=O)NCCc3ccc(F)cc3)nn12	0.22	-125	12	-12
O=C(CCl)Nc1cc(-c2ccccc2)nn1-c1ccccc1	x	88*	17	-17
O=C(Nc1ccccc1C(=O)NC(Cc1ccccc1)C(=O)NC1CCCCCC1)c1ccccc1 (stereo not drawn)	-5.3*	33	-5	5
O=C(Nc1ccc(Cl)cc1)OCc1cn(-c2ccc(Cl)cc2)nn1	-4.5*	-94	-7	7
CCOc1ccc(-n2c(SCc3nc(-c4ccc(C)cc4)no3)nnc2-c2ccncc2)cc1	-4.3*	10	8	-8
O=C(O)CN1CCN(Cc2ccc(F)cc2Cl)C1=O	0.18	-17	u	-83
O=C(CCS(=O)(=O)c1ccc(Br)cc1)N1CCN(c2ccccc2Cl)CC1	-5.7*	9	-10	10
O=C(N/N=C/c1cccc(Oc2ccc([N+](=O)[O-])cc2[N+](=O)[O-])c1)c1cncc(Br)c1	2.3	-4	10	-10
CN1CCN(S(=O)(=O)c2ccc(NC(=O)C(C)(C)C)cc2)CC1	-5.7*	4	-24	24
CC(=O)c1c(C)nc2nonc2c1N	x	-4	-1	1
Cc1cccc(Nc2nc(N3CCCC3)nc(N3CCCC3)n2)c1	-0.39	8	-5	5
Cc1ccc(-c2cc(C(F)F)nc(NCc3cccnc3)n2)cc1	-4.4*	-52	10	-10
Cc1nn(Cc2ccc(Cl)c(Cl)c2)c(C)c1NC(=O)c1cn(-c2ccccc2)nc1-c1ccccc1	-5.1*	-13	39	-39
COc1ccc(OC)c(C(=O)c2coc3ccc(O)cc23)c1	-4.7*	-18	-12	12
CS(=O)(=O)N(CC(=O)N1CCN(c2ccccc2)CC1)c1cc(C(F)(F)F)ccc1Cl	-4.3*	-39	0	0
Cc1nc(C(=O)NCCC(C)C)sc1C1(C)CC(c2ccccc2)=NO1 (stereo not drawn)	-2.7	x	x	x
O=C(C(Cc1ccccc1)n1cccc1)N1CCN(c2cccc(Cl)c2)CC1 (stereo not drawn)	-4.3	4	-4	4
O=C(NCC1(c2ccccc2)CCCC1)c1cccc(Br)c1	-7.5*	5	3	-3
COC(=O)C[C@H]1c2cc(F)ccc2S(=O)(=O)N1C(C)C	0.72	x	x	x
Brc1cccc(-c2nnc(SCc3ccon3)n2-c2ccccc2)c1	-4.6*	-6	-3	2
C=CCN(CC=C)C(=S)NC(=O)c1ccc(-c2ccccc2)cc1	-4.4*	-12	0	0
COc1ccccc1N1CCN(C(=O)c2ccc3nc(-c4ccco4)c(-c4ccco4)nc3c2)CC1	-6.2*	-3	0	0
SMILES	Cav32 inh	IL1B cytotox	NFkB transloc pot	IL1B NFkB inh
CCOc1ccccc1C1NC(=O)NC(C)=C1C(=O)OC1CCCC1C (stereo not drawn)	-5.3*	-9	-1	2
CC1CN(C(=O)CSc2nnc3c(Cl)cc(Cl)cn23)CC(C)O1 (stereo not drawn)	0.067	0	15	-15
Cc1ccc(C(=O)Nc2ccc(S(=O)(=O)N3CCN(C)CC3)cc2)cc1	-2.6	13	-7	7
Cc1cc(C)cc(NC(=O)CSc2nnc(-c3ccccc3Br)o2)c1	-1.1	-40	22	-22
C=CCOc1c(Br)cc(CNc2ccc(NC(=O)C(C)C)c(OC)c2)cc1OC	-3.8*	-22	6	-6
CCCCCNC(=O)C(C#N)c1nc2ccccc2nc1N1CCCC1 (stereo not drawn)	-7.1*	-3	7	-8
O=C(CCCCCCN1C(=O)c2ccccc2C1=O)N1CCC(c2ccccc2)C1 (stereo not drawn)	-4.3*	0	11	-11
